Bioassay records from PubChem BioAssay.
An excerpt weighted towards active compounds, which were near 1.4% of everything screened.
Polio RdRp inh – poliovirus RdRp elongation inhibitors, primary screen, biochemical, fluorescence polarization, total intensity; poliovirus polymerase elongation; hits give low values; % elongation, % (compound at 16.7 µg/mL); hit rate 0.66% among 150,000; Genome polyprotein (Poliovirus type 1 (strain Mahoney)), P03300; in the data active = % elongation below about 90%
MbtI inh – MbtI salicylate synthase inhibitors, primary screen, biochemical, fluorescence intensity; inhibition, % (concentration not given with the values); purified MbtI enzyme, fluorescence intensity read-out; P9WFX0; AID 493033, 2011; hit rate 0.89% among 100,000; in the data active = inhibition mostly above about 56%, no sharp cut-off; inactive = mostly below about 77%
Target sequence (P9WFX0 whole entry, looked up): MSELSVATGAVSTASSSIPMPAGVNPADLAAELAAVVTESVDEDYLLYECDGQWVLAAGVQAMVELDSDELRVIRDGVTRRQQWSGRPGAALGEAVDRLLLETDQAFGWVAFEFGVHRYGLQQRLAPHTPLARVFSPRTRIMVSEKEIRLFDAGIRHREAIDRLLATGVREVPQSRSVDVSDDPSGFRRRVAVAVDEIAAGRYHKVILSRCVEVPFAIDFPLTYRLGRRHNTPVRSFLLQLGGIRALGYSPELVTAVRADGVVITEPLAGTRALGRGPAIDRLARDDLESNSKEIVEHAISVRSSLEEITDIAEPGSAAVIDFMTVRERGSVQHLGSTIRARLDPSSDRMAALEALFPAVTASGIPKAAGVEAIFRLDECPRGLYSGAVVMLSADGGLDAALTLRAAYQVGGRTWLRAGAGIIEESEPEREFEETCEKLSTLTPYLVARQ
AID504770 – growth inhibition of E. coli YBA685, primary screen, V. cholerae RctB inhibitors; AID 504770, 2011; hit rate 0.27% among 130,000; E. coli YBA685 rctB-dependent plasmid, OD600 growth, 3 h; hits give low values; z-score (no concentration beside the values); in the data active = z-score below about -2, passing the limit was not always enough
Mtb MenB inh – M. tuberculosis MenB inhibitors, primary screen, biochemical, absorbance; MenB enzyme assay, absorbance read-out; hit rate 0.43% among 100,000; inhibition, % (no concentration beside the values); AID 540299, 2011; in the data active = inhibition above about 21%, passing the limit was not always enough
Numbers without * were called inactive; i = inactive; / = no result given; ! = not confirmed by another sample.

SMILES | Polio RdRp inh | MbtI inh | AID504770 | Mtb MenB inh
Cc1ccc(C(=O)OCC(=O)c2ccccc2)s1 | 103.0 | -3.5 | -0.5 | -18.7
O=C(NCc1ccco1)C(c1ccccc1)N(Cc1ccco1)C(=O)Cn1nnc2ccccc21 (centres undefined) | 102.0 | 1.4 | -0.5 | 34.4*
CC1=C(C#N)C(C(F)(F)F)(C(F)(F)F)N=C(c2cccnc2)N1 | 100.0 | -1.2 | -0.6 | 4.2
CC(C)Nc1nc(NC(N)=O)nc(NC(C)C)n1 | 102.0 | 2.8 | 0.7 | 62.0*
S=c1[nH]c2ccc(Cl)cc2o1 | 100.0 | 64.3* | -2* | -52.6
O=C1CCCN1CCc1ccccn1 | 106.0 | / | -0.5 | -21.9
COCc1cc(C)nc2sc3c(=O)[nH]c(-c4ccccc4O)nc3c12 | 100.0 | / | -0.65 | 4.1
COC(=O)COc1ccc2cccc(-n3cnnn3)c2c1 | 101.0 | 89.6 | 1.25 | 38.8*
N#Cc1cccc(C(=O)OCc2cc(=O)oc3cc(O)ccc23)c1 | 103.0 | -22.1 | 0.15 | -10.9
CN1CCN(/N=C/c2ccc(OC(F)F)cc2OC(F)F)CC1 | 100.0 | 3.0 | -0.2 | -7.2
COc1ccc(N2CC(NC(=O)/C=C\c3ccc4c(c3)OCO4)CC2=O)cc1OC (centres undefined) | 105.0 | / | / | /
CCOc1ccc2[nH]c3nc(SCC4CCCO4)nnc3c2c1 (centres undefined) | 101.0 | 10.6 | -0.45 | -49.9
CCn1nc(N)c2c(O)[nH]c(=O)cc21 | 40.0* | 17.5 | 0.6 | -54.1
CCOC(=O)C(C#N)=C1C2CC3CC(C2)CC1C3 | / | / | -0.15 | /
N#CC(C#N)=Cc1cn(-c2ccccc2)nc1-c1ccccc1 | 102.0 | 12.8 | 0.05 | 12.9
CC1CC(C)CN(C(=O)c2cc(N(C)S(=O)(=O)c3ccccc3)ccn2)C1 (centres undefined) | 99.0 | -7.0 | -0.15 | -15.2
CN1C(=O)/C(=C2/C=CC=CN2C)SC1=S | 98.0 | -7.0 | -0.5 | i
CCOc1ccc(C(=O)N(c2ccc(Cl)cc2)C2C=CS(=O)(=O)C2)cc1OCC (centres undefined) | / | / | -0.1 | /
CCCCNc1nc2ccccc2n1CC(=O)N1CCc2ccccc21 | 103.0 | -15.2 | -0.7 | -24.7
CN(C)c1ccc(NC(=O)Cn2c(SCc3ccccc3F)nc3cccnc32)cc1 | 19.0* | / | / | /
Cn1c(COc2ccccc2)n[nH]c1=S | 102.0 | 64.8*! | -0.5 | -42.4
COC(=O)C1CCN(C(=O)Cc2ccc(C)cc2)CC1 | 83.0* | -1.1 | -0.4 | -9.5
O=C(N/N=C/c1ccc(O)c(O)c1O)c1cccc(S(=O)(=O)Nc2ccccc2Cl)c1 | 103.0 | 55.0* | 1.45 | -1.9
CC1=C(c2cccc(Cl)c2)S(=O)(=O)NC1=O | 101.0 | -4.3 | -1.55 | -2.4
CCOC(=O)c1cccc(NC(=O)c2oc3c(c2C)-c2nn(CC)cc2CC3)c1 | 64.0* | / | / | /
SMILES | Polio RdRp inh | MbtI inh | AID504770 | Mtb MenB inh
CCNC(=S)NCc1ccc2c(c1)OCO2 | 106.0 | -9.2 | -1.4 | -26.3
OC(CN1CCN(c2ccc(C(F)(F)F)cn2)CC1)c1ccc(F)cc1 (centres undefined) | 100.0 | 11.4 | 0.85 | -62.5
Cc1csc2nc(CSCC(=O)N3CC(C)CC(C)C3)cc(=O)n12 (centres undefined) | 105.0 | 1.6 | 0.25 | -5.0
COc1c(C)c(C)cc(C)c1C | / | / | -0.2 | /
Oc1ccc(C(=S)N2CCCCCC2)cc1 | 97.0 | 83.8* | 0.35 | -24.0
CSc1ncc(F)c(N(C)C)n1 | 102.0 | / | 0.3 | -6.8
O=C(COC(=O)c1ccc(Br)cc1)NCc1ccccc1 | 100.0 | -2.9 | -0.1 | /
C/C=C/C(=O)Nc1ccc(OC)cc1 | 100.0 | -15.6 | -0.9 | -54.5
Cc1cccc(C(=O)c2c(N3CCOCC3)[nH]c(=O)c3ccccc23)c1 | 68.0* | 0.3 | -1.35 | -25.3
N#CC(C#N)=NNc1ccccc1 | 99.0 | 8.3 | -3.65* | -406.2
N#CC(C(=O)c1ccco1)c1nc2ccccc2[nH]1 (centres undefined) | 106.0 | 98.3* | 0.25 | -7.6
COc1ccc2nc(C(=O)O)sc2c1 | 86.0* | / | 0.35 | 0.0
Cc1ccc(-c2n[nH]c(=S)n2C)cc1 | 101.0 | 72.9 | 1.65 | 0.6
O=C1OCC(CO)N1c1ccccc1 (centres undefined) | 90.0* | / | 1.4 | -43.1
CCn1c2ccccc2c2cc(NC(=O)C(C)OC(=O)c3cccn3C)ccc21 (centres undefined) | 20.0* | 16.6 | 0.4 | -13.5
O=C1C2CCCCC2=NN1c1ccccc1 (centres undefined) | 101.0 | 70.5* | -1.5 | -17.6
CNC(=O)c1ccc(N2CCCS2(=O)=O)cc1 | 101.0 | -30.9 | -0.4 | -6.4
CCOC(=O)c1c(-c2ccc(C)cc2)csc1NC(=O)c1cc(-c2ccc(Cl)cc2)on1 | 102.0 | / | / | /
CCOC(=O)c1c(NC(=O)c2cc(-c3ccc(OC)c(OC)c3)on2)sc2c1CCCC2 | 98.0 | / | / | /
CN(C)S(=O)(=O)c1ccc(S(=O)(=O)N2CCN(C=O)CC2)cc1 | 105.0 | 1.6 | 0.65 | 30.5*
Cc1ccccc1Cn1c(=O)n(CCC(C)C)c(=O)c2cccnc21 | 99.0 | -15.8 | 1.65 | -7.4
N#CSC1CC(=O)N(c2ccc(F)cc2)C1=O (centres undefined) | 103.0 | 98.6* | -1.8 | -10.9
CC(C)(C)c1cc(CCC#N)cc(C(C)(C)C)c1O | 105.0 | -3.5 | 0.15 | -7.4
COC(=O)c1ccccc1N1C(=O)C=CC1=O | / | / | -2.45* | /
O=C(CCCn1sc2ccccc2c1=O)NCc1cccs1 | 105.0 | 81.6* | 0.65 | -12.9
SMILES | Polio RdRp inh | MbtI inh | AID504770 | Mtb MenB inh
C=C1c2c(Cl)ccc(O)c2C(O)=C2C(=O)[C@]3(O)C(O)=C(C(N)=O)C(=O)[C@@H](N(C)C)[C@@H]3[C@@H](O)[C@H]12 | 102.0 | -54.5 | -4.25* | 4.0
Cc1ccccc1N1C(=O)NC(=O)/C(=C\C=C\c2ccco2)C1=O | 104.0 | 65.8* | -0.75 | -128.9
CN1c2ccccc2N(C)C1c1ccc(O)cc1 | 83.0* | 10.0 | -1.5 | -33.4
CCOC(=O)c1cc2ccccc2nc1N | 101.0 | 84.2 | -1.6 | -28.2
Nc1cccc2c1C(=O)N(C(=O)c1ccc3c(c1)S(=O)(=O)N=C1CCCCCN13)C2=O | 58.0* | -1.3 | -0.05 | -31.7
C=CCn1c(=S)[nH]c2cc(C(=O)O)ccc2c1=O | 104.0 | 13.6 | -0.3 | 0.0
CC(Oc1ccc(F)cc1)c1n[nH]c(=S)o1 (centres undefined) | 103.0 | -6.8 | -0.9 | -20.9
CCc1ccccc1Nc1nc(-c2c(C)nc3sccn23)cs1 | 101.0 | 49.2 | 2.1 | -5.5
CCC(C)c1ccc(C2=Nn3c(nnc3C(C)C)SC2)cc1 (centres undefined) | 74.0* | 51.0 | -0.45 | -17.8
CSc1nc(NC(N)=S)nc(NC(C)C)n1 | 101.0 | 87.0* | -0.4 | -30.0
O=C(COCc1cc(-c2ccc(F)cc2)on1)NCC1CCCO1 (centres undefined) | 106.0 | 6.1 | -1.8 | -16.4
